Assay outcomes: PubChem BioAssay, National Center for Advancing Translational Sciences (NCATS)
IL-1B inflam inh: blocks inflammasome-driven IL-1 beta release | THP-1 LPS/ATP IL-1B secretion, AlphaLISA, 16 h; stronger effect = lower value | 4.7% of 360,000 active | AID 743279 | activity change, % at 57.5 µM; in the data active = activity change below about -50%; inconclusive = mostly about -30% to -49%
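Secreted IL-1B measured by AlphaLISA bead assay after 16 h compound exposure of THP-1 cells; compounds (final up to 57.5 uM) added 1 h before LPS (250 ng/mL) and ATP (1.25 mM) stimulation; lower signal means less secretion.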
TDP1 cell noCPT: qHTS for Inhibitors of human tyrosyl-DNA phosphodiesterase 1 (TDP1): qHTS in cells in absence of CPT; DT40 Tdp1-/- hTDP1 cells, no CPT, ATP luminescence, 48 h; Potency, µM (highest dose often 46.2 µM), for inactives: at the highest dose activity change, negative = growth inhibition, actives largely listed as inhibitors; 15% of 420,000 active; AID 686978, 2013; note: potency is the fitted concentration of half-maximal effect; nearly all actives have a fitted effect of over 55% in size
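Readout: luminescence from CellTiter-Glo after 30 min in the dark at RT. Cells: DT40 Tdp1-/- with stable hTDP1, 400/well. Exposure: compounds alone, ≥48 hr, 37 °C.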
VP16 counter: inhibits Gal4-VP16 luciferase reporter, ROR gamma counter-screen; Drosophila S2 Gal4-VP16 UAS-luciferase, luminescence, 20 h; Potency, µM (titrated, usually from 53.6 µM), for inactives: at the highest dose activity, negative = inhibition, hits mostly inhibitors; 3.5% of 310,000 active; AID 2546;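 note: Gal4-VP16 expression switched on by copper sulfate through the metallothionein promoter; potency is the fitted concentration of half-maximal effect; nearly all actives have a fitted effect of over 50% in size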
ELG1 repair inh: ELG1-dependent DNA repair inhibition | 2.3% of 330,000 active | Potency, µM (highest dose often 46.1 µM), for inactives: at the top dose activity change, negative = inhibition, most hits filed as inhibitors | HEK293T ELG1-luciferase reporter, luminescence, 16 h; DNA damage induced by 5-fluorouridine; note: potency is the fitted concentration of half-maximal effect; nearly all actives have a fitted effect of over 55% in size
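5-Fluorouridine DNA damage + compound/DMSO, 2,000 cells/well, 16 h, 37 °C/5% CO2. ONE-Glo, 30 min RT, luminescence. Readout = decrease in reporter signal.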
TDP1 cell CPT: DT40-hTDP1 cell growth loss with CPT. 12% of 420,000 active. AID 686979. chicken DT40 Tdp1-/-;hTDP1 cells + 20 nM CPT, ATP luminescence, 48 h. Potency, µM (series often up to 46.2 µM), inactives show top-dose activity change, negative = growth inhibition, hits mostly inhibitors; note: potency is the fitted concentration of half-maximal effect; nearly all actives have a fitted effect of over 55% in size
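Cell growth measured by CellTiter-Glo luminescence after a minimum 48 h, 37 C compound exposure with 20 nM CPT in Tdp1-knockout DT40 cells stably expressing hTDP1, seeded 400/well; qHTS titration format.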
RORgamma inh: ROR gamma (mouse) transcription inhibition; P51450; Drosophila S2 Gal4-RORgamma UAS-luciferase reporter, 20 h; Potency, µM (highest dose often 53.6 µM), for inactives: top-dose activity change, negative = inhibition, hits mostly inhibitors; 5.4% of 310,000 active; note: potency is the fitted concentration of half-maximal effect; nearly all actives have a fitted effect of over 60% in size
Target sequence (P51450 whole entry, looked up, the tested form may be a part): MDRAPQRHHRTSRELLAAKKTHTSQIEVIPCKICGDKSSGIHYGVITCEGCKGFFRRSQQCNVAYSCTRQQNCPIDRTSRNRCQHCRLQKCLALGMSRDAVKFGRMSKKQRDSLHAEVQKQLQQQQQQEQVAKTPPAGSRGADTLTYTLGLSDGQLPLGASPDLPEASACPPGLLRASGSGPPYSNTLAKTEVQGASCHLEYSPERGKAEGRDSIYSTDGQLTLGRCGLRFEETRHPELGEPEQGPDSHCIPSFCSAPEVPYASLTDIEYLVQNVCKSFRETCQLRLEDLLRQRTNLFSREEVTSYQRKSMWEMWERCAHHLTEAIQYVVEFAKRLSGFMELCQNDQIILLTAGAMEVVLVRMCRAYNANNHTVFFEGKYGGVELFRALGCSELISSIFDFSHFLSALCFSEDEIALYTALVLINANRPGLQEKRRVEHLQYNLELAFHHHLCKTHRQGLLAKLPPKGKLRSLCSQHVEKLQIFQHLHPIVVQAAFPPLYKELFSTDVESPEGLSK
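Compounds are pin-transferred onto Drosophila Schneider cells expressing a copper-inducible Gal4–ROR gamma transactivation domain fusion. After 1 hr, copper sulfate is added to 700 uM final; luciferase is read 20 hr later.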
* marks the source's active call; other numbers are inactive results; ? = inconclusive; . = not tested or not shown; ! = a repeat was not active; [ ] = dose if it differs, or a comment. Shown are actives, neighbours in structure and some others; about 21% of the full set was active somewhere. Unless noted, calls come from the whole dose curve; as a rule, active = well fitted curve in the direction sought with a large enough effect; inconclusive = small, poorly fitted or top-dose-only effect, or another doubt; inactive = no such curve, though single readings can be large; an effect the other way counts as inactive or inconclusive. % is set by controls: 0 for no effect and ±100 for the full control effect.

SMILES	IL-1B inflam inh	TDP1 cell noCPT	VP16 counter	ELG1 repair inh	TDP1 cell CPT	RORgamma inh
COC(=O)c1c(C)[nH]c(C(=O)CN(C)CC(=O)Nc2cccc(F)c2)c1C	-15	15µM*	.	4%	-24%	.
O=C(NCCCN1CCOCC1)c1ccc2c(=O)n(-c3ccc(F)c(Cl)c3)c(=S)[nH]c2c1	27	?	-11%	-14%	-5%	-2%
CC1(Cc2ccccc2Cl)C(=O)Nc2c(Cl)cccc21 (stereo unspecified)	-25	?	.	.	29µM*	.
COc1ccc(C(=O)C[n+]2cccc3cccc(O)c32)cc1	.	-9%	.	.	2%	.
O=C(CN(CCO)c1ccccc1)Nc1ccc(Cl)c(S(=O)(=O)N2CCOCC2)c1	8	?	-15%	?	?	?
CC(=O)NC(c1ccccc1)c1nc(-c2ccc(C)c(C)c2)cs1 (stereo unspecified)	?	18µM*	.	.	16µM*	.
C[C@H](O)[C@@H]1C(=O)N2CCc3ccc(N4CCN(C)CC4)cc3[C@@H]2C[C@@H]1N(C)C(=O)c1cccnc1	8	-12%	.	.	-7%	.
COCc1cccc(-c2csc(C(NC(C)=O)c3cccc(OC)c3)n2)c1 (stereo unspecified)	10	?	.	.	-24%	.
COc1c(Cl)cc(C(=O)Nc2cccnc2)cc1Cl	11	-20%	.	.	-7%	.
CCC(=O)N1N=C(c2ccc(C)cc2)CC1c1ccco1 (stereo unspecified)	?	13µM*	7%	-3%	21µM*	19%
COc1ccc(NC(=O)COc2nsnc2N2CCCCC2)cc1	-10	18µM*	-10%	?	12µM*	21%
CCN(CC)c1ccc2cc(C(=O)Nc3ccccn3)c(=O)oc2c1	-9	?	?	?	4.5µM*!	?
COc1cc(-c2cccc([C@H]3[C@@H]4C=CC[C@@H](C)[C@@H]4C(=O)N3Cc3ccccc3)c2)cc(OC)c1OC	?	7.3µM*	1%	?	8.2µM*	-2%
COc1ccc(OC)c(NC(=O)C2CCN(S(=O)(=O)c3c(C)noc3/C=C/c3ccc(C)cc3)CC2)c1	.	?	.	.	-22%	.
Cc1ccc(S(=O)(=O)N2CCC(C(=O)N3CCC3)CC2)cc1	-3	22%	-3%	?	?	30%
O=C(CCCN1C(=O)/C(=C/c2ccccc2Cl)SC1=S)NNC(=O)c1ccncc1	?	?	10µM*	?	?	?
CC1Cc2ccccc2N1C1=NS(=O)(=O)c2ccccc21 (stereo unspecified)	-27	-19%	3%	?	-10%	12%[10 µM]
O=C(NC1CC(=O)N(c2ccc3c(c2)OCCO3)C1)c1c(F)cccc1Cl (stereo unspecified)	.	0%	.	.	6%	.
CC(C)(C)c1cc(CCC(=O)NCCc2ccccn2)cc(C(C)(C)C)c1O	24	?	2%	?	?	22%
Cc1ccc(C(=O)COC(=O)c2ccc3c(c2)C(=O)N(c2cccc4ncccc24)C3=O)cc1C	-1	?	16µM*	0%	?	?
CN(Cc1ccccc1)C(=O)c1cccc(NC(=O)Cc2cccc(NC(=O)C3CCN(C(=O)c4ccccc4)CC3)c2)c1	-12	?	.	.	?	.
COc1ccccc1N1CCN(C(=O)C(Sc2ccccc2)c2ccccc2)CC1 (stereo unspecified)	?	?	17%	?	18µM*	20%
COC(=O)NC(=S)Nc1ccc(Oc2ccc(Cl)cc2)c(Cl)c1	27	?	5µM*	-9%	?	4.5µM*
CCCCN(C)CCC(=O)Nc1ccc2c(c1)CCC2	9	?	-7%	15µM*	?	?
